Results filed as inconclusive are left out. The source made the active and inactive calls. Calls follow the shape of the dose curve; as a rule, active = well fitted cell-killing curve with a large enough effect in the repeat runs; inconclusive = weak or mixed curves; inactive = flat fitted curve, though single readings scatter.
Experiment: qHTS RealTime-Glo MT Cell Viability Assay in HepG2 cells - 24 hour (AID 1224867); also: nearly all actives have a fitted effect of over 50% in size
Details: RealTime-Glo luminescence; series mostly up to 76.8 µM; activity change, negative = cytotoxicity: at the top concentration
From the text: U.S. Tox21 Program National Center for Advancing Translational Sciences [NCATS] NIH Chemical Genomics Center [NCGC] U.S. Environmental Protection Agency [EPA] National Institutes of Environmental Health Sciences [NIEHS] National Toxicology Program [NTP] U.S. Food and Drug Administration [FDA] Tox21 Assay Overview: Measure of cell viability is critical in the cell-base assay. Analysis of cell viability is necessary for the characterization of cell responses to cytotoxic drugs and environmental stress. A RealTime-Glo MT Cell Viability Assay to monitor cell viability in real time of continues cell culture during 40 hours of compound treatment was used to screen Tox21 10K library compounds in HepG2 cells. The RealTime-Glo MT Cell Viability Assay is a nonlytic, homogeneous, bioluminescent method to measure cell viability in real time using a simple, plate-based method. The assay involves adding NanoLuc luciferase and a cell-permeant prosubstrate to cells in culture. Viable cells reduce the proprietary prosubstrate to generate a substrate for NanoLuc luciferase. This substrate diffuses from cells into the surrounding culture medium, where it is rapidly used by the NanoLuc Enzyme to produce a luminescent signal. The signal correlates with the number of viable cells, making the assay well suited for cytotoxicity studies.
Tox21 Assay Protocol Summary: The mixture of HepG2 cell suspension and reagents were dispensed at 600cells/6 ul/well in 1536-well tissue culture treated black solid bottom plates using a Multidrop dispenser. After the assay plates were incubated at a 37 C/5% CO2 incubator for 5 hours, 23 nL of compounds dissolved in DMSO, positive and negative controls was transferred to the assay plate by a pintool work station. The plates were incubated at 37 C for 40 hours. The luminescence intensity were measured at 0h, 8h, 16h, 24h, 32h and 40h time points using ViewLux plate reader during compound treatment.
% is scaled to controls: 0 for no effect and ±100 for the full control effect.

Compound | activity change, negative = cytotoxicity
CC[N+](C)(CC)CCOC(=O)C(O)(c1ccccc1)C1CCCCC1 (stereo not given) | -1.46% [at 35.3 µM] (inactive)
CC(=O)c1ccc2c(c1)N(CCCN(C)C)c1ccccc1S2 | -9.89% [at 35.3 µM] (inactive)
Brc1c2ccccc2cc2ccccc12 | -6.32% (inactive)
CC(=O)c1ccc2c(c1)N(CCCN1CCC(CCO)CC1)c1ccccc1S2 | -27.1% [at 35.3 µM] (inactive)
O=C(CS)Nc1ccccc1 | -11.9% [at 35.3 µM] (inactive)
CO[C@@H]1[C@H](OC(=O)/C=C/C=C/C=C/C=C/C(=O)O)CC[C@]2(CO2)[C@H]1[C@@]1(C)O[C@@H]1CC=C(C)C | -7.23% (inactive)
C=C(C)C(=O)OCC | 0.581% (inactive)
CCN(CC)CCOC(=O)C(Cc1cccc2ccccc12)CC1CCCO1 (stereo not given) | -4.63% [at 35.3 µM] (inactive)
CCC(C)O (stereo not given) | -1.57% (inactive)
Cc1cc(C(=O)O)ccc1[N+](=O)[O-] | 2.32% (inactive)
CC(C)Nc1ccc(NC(C)C)c2c1C(=O)c1ccccc1C2=O | -12.9% [at 35.3 µM] (inactive)
COc1ccc(C(=O)c2ccc(OC)cc2O)c(O)c1 | -16.8% (inactive)
COc1ccc(-c2nc3ccc(C4=NNC(=O)CC4C)cc3[nH]2)cc1 (stereo not given) | -7.44% [at 35.3 µM] (inactive)
CCO[Si](CCCCl)(OCC)OCC | 0.634% (inactive)
CCOC(=O)C(O)c1ccccc1 (stereo not given) | 3.35% [at 35.3 µM] (inactive)
C[C@H](CCC(=O)O)[C@H]1CC[C@H]2[C@@H]3CC[C@@H]4C[C@H](O)CC[C@]4(C)[C@H]3C[C@H](O)[C@]12C | 1.3% (inactive)
C[C@@H]1C[C@H]2O[C@@]3(O[C@@H]2C(C)(C)O)[C@H](O)[C@@]2(C)[C@@H]4CC[C@H]5C(C)(C)[C@@H](O[C@@H]6OC[C@@H](O)[C@H](O)[C@H]6O)CC[C@@]56C[C@@]46CC[C@]2(C)[C@@H]13 | -1.72% [at 35.3 µM] (inactive)
CCCCO | 0.502% (inactive)
CC(=O)[O][Al] | 0.337% (inactive)
CN1CCC(N(Cc2cccs2)c2ccccc2)CC1 | -14.7% [at 35.3 µM] (inactive)

Compound | activity change, negative = cytotoxicity
CCC(C)(C)CC | -5.22% (inactive)
COc1ccc(C)cc1[N+](=O)[O-] | 1.89% (inactive)
O=C(O)c1nc(Cl)c(Cl)c(Cl)c1Cl | 5.91% (inactive)
CCCCc1nc2cccnc2n1Cc1ccc(-c2ccccc2-c2nnn[nH]2)cc1 | -0.437% (inactive)
O=C1C(O)=C(O)C(=O)C(O)=C1O | -1.18% [at 35.3 µM] (inactive)
CC[N+]1(CC)CCC(=C(c2ccccc2)c2ccccc2)C1C (stereo not given) | -4.28% [at 35.3 µM] (inactive)
COc1cc2nc(Cl)nc(N)c2cc1OC | 0.0463% [at 35.3 µM] (inactive)
CN1Cc2cc(C(=O)N3CCC(C4CCNCC4)CC3)ccc2NC(CC(=O)O)C1=O (stereo not given) | 0.0061% [at 35.3 µM] (inactive)
COCC(C)OC(C)=O (stereo not given) | 0.867% (inactive)
CN(C)CCN(Cc1ccsc1)c1ccccn1 | 0.525% [at 35.3 µM] (inactive)
Cc1ncc(CO)c(C=O)c1O | 1.33% [at 35.3 µM] (inactive)
N=c1ccn2c(n1)O[C@H]1[C@H](O)[C@@H](CO)O[C@H]12 | -1.37% (inactive)
C[N+](C)(C)CCOC(=O)CCC(=O)OCC[N+](C)(C)C | 2.81% [at 35.3 µM] (inactive)
CC(C)(C)Cl | 1.24% (inactive)
CC1=CCCC(C)(C)C12CCC(C)O2 (stereo not given) | 1.12% (inactive)
O=C(Nc1ccccc1)c1ccccc1O | -18.8% (inactive)
OC[C@H]1O[C@@H](OCCc2ccc(O)cc2)[C@H](O)[C@@H](O)[C@@H]1O | 1.18% [at 35.3 µM] (inactive)
CCOCC(O)COc1ccc(NC(=O)CC[S+](C)C)cc1 (stereo not given) | 3.42% [at 35.3 µM] (inactive)
CCCCC(CC)COC(=O)COc1ccc(Cl)cc1Cl (stereo not given) | -3.83% (inactive)
C[N+]1(C)CCC(OC(=O)C(O)(c2ccccc2)C2CCCC2)C1 (stereo not given) | 1.45% [at 35.3 µM] (inactive)
